From PubChem BioAssay
The source made the active and inactive calls.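 Rule for the calls, unless noted: active = Her2 level under about 52% in both replicate screens, with viability over 70% of control (limit read from the data); inconclusive = Her2 under the limit in one screen only, or viability under 70%; inactive = Her2 level above the set limit.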

target: Receptor tyrosine-protein kinase erbB-2 (Homo sapiens) (UniProt P04626); assay: Her2 expression decrease, cell viability multiplex – SKBR3 breast tumor cells, AlphaScreen, ATP viability, primary screen (AID 461); conditions: 18-24 h, at 10 µM, hits give low values;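 note: lower value means less Her2 protein in the cells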
Sequence (P04626 whole entry, looked up): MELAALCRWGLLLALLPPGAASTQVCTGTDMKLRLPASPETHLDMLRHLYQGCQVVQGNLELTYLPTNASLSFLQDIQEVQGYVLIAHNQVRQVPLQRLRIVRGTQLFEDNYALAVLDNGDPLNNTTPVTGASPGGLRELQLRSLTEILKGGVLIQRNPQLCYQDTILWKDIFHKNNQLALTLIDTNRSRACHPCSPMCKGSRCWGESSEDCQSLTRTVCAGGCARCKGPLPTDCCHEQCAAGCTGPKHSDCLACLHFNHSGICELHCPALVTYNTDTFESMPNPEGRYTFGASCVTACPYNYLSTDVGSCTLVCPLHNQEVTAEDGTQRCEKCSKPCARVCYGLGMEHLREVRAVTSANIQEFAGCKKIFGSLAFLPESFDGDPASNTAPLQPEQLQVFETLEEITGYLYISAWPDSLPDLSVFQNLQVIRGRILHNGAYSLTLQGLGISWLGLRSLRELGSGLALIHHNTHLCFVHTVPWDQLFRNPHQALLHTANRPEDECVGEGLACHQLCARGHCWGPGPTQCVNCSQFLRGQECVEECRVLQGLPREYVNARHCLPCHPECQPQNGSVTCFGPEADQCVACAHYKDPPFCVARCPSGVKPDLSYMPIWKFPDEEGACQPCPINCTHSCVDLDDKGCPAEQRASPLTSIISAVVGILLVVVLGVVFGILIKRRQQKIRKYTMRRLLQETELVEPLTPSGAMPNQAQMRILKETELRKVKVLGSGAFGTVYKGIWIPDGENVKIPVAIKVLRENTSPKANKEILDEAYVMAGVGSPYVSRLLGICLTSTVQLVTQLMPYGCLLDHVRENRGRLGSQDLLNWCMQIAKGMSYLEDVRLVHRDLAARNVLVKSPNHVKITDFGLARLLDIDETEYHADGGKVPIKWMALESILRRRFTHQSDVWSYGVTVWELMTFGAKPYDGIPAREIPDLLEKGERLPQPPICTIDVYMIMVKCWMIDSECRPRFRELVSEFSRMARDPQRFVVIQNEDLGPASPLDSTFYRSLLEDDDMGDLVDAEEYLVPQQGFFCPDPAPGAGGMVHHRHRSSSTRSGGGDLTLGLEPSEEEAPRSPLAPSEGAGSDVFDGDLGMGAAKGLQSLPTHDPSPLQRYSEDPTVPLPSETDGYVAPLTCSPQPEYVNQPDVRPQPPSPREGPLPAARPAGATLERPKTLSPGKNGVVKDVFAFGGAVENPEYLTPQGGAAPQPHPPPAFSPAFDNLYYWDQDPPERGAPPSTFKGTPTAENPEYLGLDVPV

Row | Structure (SMILES) | Her2 level
1 | CCCCn1cnc2c(cnn2-c2ccc(Cl)cc2)c1=O | 87% (inactive)
2 | Cc1ccc(N2CCN(C(=O)c3ccccc3Br)CC2)c(C)c1 | 72% (inactive)
3 | COc1cccc(CN2CCN(C(=O)c3ccco3)CC2)c1OC | 90% (inactive)
4 | CCOC(=O)c1nnn(CC(=O)Nc2cccc(OC)c2)c1C(=O)OCC | 86.5% (inactive)
5 | O=C(CCN1C(=O)c2ccccc2C1=O)OCN1C(=O)c2ccccc2C1=O | 108% (inactive)
6 | COc1ccccc1CC1(C)NC(=O)N(CC(=O)Nc2cc(C)on2)C1=O (stereo not given) | 86% (inactive)
7 | c1ccc(CNc2c3c(nc4ncnn24)CCCC3)nc1 | 83.5% (inactive)
8 | Cc1cc(C(=O)OCCO)c(C#N)c(N)n1 | 90.5% (inactive)
9 | CN(c1ccccc1)S(=O)(=O)c1ccc(C(=O)OCC(=O)N2CCOCC2)cc1 | 85.5% (inactive)
10 | CCC1C(=O)n2nc(-c3ccccc3)cc2N=C1C (stereo not given) | 66.5% (inactive)
11 | NC(=O)c1c(NC(=O)CSc2nnc(-c3ccco3)n2-c2ccccc2)sc2c1CCC2 | 68% (inactive)
12 | CCN(Cc1cc2ccccc2[nH]c1=O)S(=O)(=O)c1ccccc1 | 112% (inactive)
13 | CCOC(=O)C1CCCN(Cc2nc(N)nc(Nc3ccc(C)cc3)n2)C1 (stereo not given) | 78% (inactive)
14 | COc1cccc(NC(=O)CSc2nnc(-c3cccs3)n2C)c1 | 78.5% (inactive)
15 | O=C(Nc1cccc(C(=O)N2CCOCC2)c1)c1cccnc1 | 118% (inactive)
16 | C=CCn1c(=O)[nH]c2cc(C(=O)N3CCN(c4cc(C)ccc4C)CC3)ccc2c1=O | 79.5% (inactive)
17 | COc1ccc(C2/C(=C(/O)c3cnn(-c4ccccc4)c3C)C(=O)C(=O)N2CCN(C)C)cc1OC (stereo not given) | 86% (inactive)
18 | COCCN(C(=O)Cn1nnc2ccccc21)C(C(=O)NC1CCCC1)c1cc(OC)ccc1OC (stereo not given) | 106% (inactive)
19 | O=C(OCC(=O)N1CCc2ccccc21)C1=COCCO1 | 90% (inactive)
20 | O=C(CCn1c(=O)sc2ccccc21)NC1=NCCS1 | 96% (inactive)

Row | Structure (SMILES) | Her2 level
21 | CC(C)COC(=O)C1[C@H]2C(=O)N(Cc3cccs3)C[C@]23C=C[C@H]1O3 (stereo not given in full) | 109% (inactive)
22 | O=C(Cn1nnc(-c2cccc(C(F)(F)F)c2)n1)NC(=O)NCc1ccco1 | 102% (inactive)
23 | Cn1c(=O)c(C(=O)Nc2cccnc2)c(O)c2ccccc21 | 59.5% (inactive)
24 | O=S(=O)(c1cccc(-c2nnco2)c1)N1CCCC1 | 116% (inactive)
25 | CCOc1ccc2c(c1)sc1nc(C(=O)OC)cc(=O)n12 | 84% (inactive)
26 | O=C(c1cccn2c(=O)c3cc(Cl)ccc3nc12)N1CCOCC1 | 104% (inactive)
27 | CC1(C)CNC(=O)CC(C)(C)N1O | 129% (inactive)
28 | O=C(CSc1nnnn1C1CCCC1)Nc1cccc(NC(=O)c2ccco2)c1 | 98.5% (inactive)
29 | Cc1onc(-c2ccccc2)c1C(=O)Nc1ccnn1C1CCCCC1 | 97.5% (inactive)
30 | O=C1C(c2ccncc2)=C(O)c2ccccc21 | 87% (inactive)
31 | CC(NC(=O)Cc1cccs1)c1ccc2c(c1)OCO2 (stereo not given) | 81.5% (inactive)
32 | O=C(c1cnn2c(C(F)F)cc(C3CC3)nc12)N1CCOCC1 | 102% (inactive)
33 | COc1ccc(-c2cc(C(F)F)n3ncc(C(=O)NCC4CCCO4)c3n2)cc1 (stereo not given) | 89% (inactive)
34 | Cn1c(SCC(=O)Nc2ccc3c(c2)oc2ccccc23)nnc1-c1ccccc1 | 75.5% (inactive)
35 | COC(=O)Nc1ccc(S(=O)(=O)N(C)CC(F)(F)C(F)F)cc1 | 102% (inactive)
36 | Cc1cccc(C2CC(c3ccc(Br)cc3)Nc3nc(N)nn32)c1 (stereo not given) | 94% (inactive)
37 | Cc1cnc(C(=O)OCC(=O)Nc2ccc(Cl)cc2Cl)cn1 | 100% (inactive)
38 | CCOC(=O)C1CCN(C(=O)c2ccc(OC)cc2OC)CC1 | 112% (inactive)
39 | CN(Cc1ccccc1)Cc1c[nH]c2ccccc12 | 96.5% (inactive)
40 | CCN(C(=O)COC(=O)c1cc(C)n(-c2ccc(F)cc2)c1C)C1CCS(=O)(=O)C1 (stereo not given) | 93.5% (inactive)

tested on: not listed separately; assay: reduced viability of SK-BR-3 breast cancer cells – cell-based, 24 h, human, pilot screen (AID 572;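 active = viability at or below 10% of carrier control in both of two separate runs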;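 note: compound exposure lasted between 18 and 24 h rather than exactly 24 h; 100% = carrier-treated control wells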); conditions: SK-BR-3 viability, CellTiter-Glo luminescence, at 10 µM, hits give low values

Row | Structure (SMILES) | viability
41 | CCCCn1cnc2c(cnn2-c2ccc(Cl)cc2)c1=O | 94.5% (inactive)
42 | Cc1ccc(N2CCN(C(=O)c3ccccc3Br)CC2)c(C)c1 | 110% (inactive)
43 | COc1cccc(CN2CCN(C(=O)c3ccco3)CC2)c1OC | 112% (inactive)
44 | CCOC(=O)c1nnn(CC(=O)Nc2cccc(OC)c2)c1C(=O)OCC | 92.5% (inactive)
45 | O=C(CCN1C(=O)c2ccccc2C1=O)OCN1C(=O)c2ccccc2C1=O | 95% (inactive)
46 | COc1ccccc1CC1(C)NC(=O)N(CC(=O)Nc2cc(C)on2)C1=O (stereo not given) | 106% (inactive)
47 | c1ccc(CNc2c3c(nc4ncnn24)CCCC3)nc1 | 95.5% (inactive)
48 | Cc1cc(C(=O)OCCO)c(C#N)c(N)n1 | 92% (inactive)
49 | CN(c1ccccc1)S(=O)(=O)c1ccc(C(=O)OCC(=O)N2CCOCC2)cc1 | 106% (inactive)
50 | CCC1C(=O)n2nc(-c3ccccc3)cc2N=C1C (stereo not given) | 106% (inactive)
51 | NC(=O)c1c(NC(=O)CSc2nnc(-c3ccco3)n2-c2ccccc2)sc2c1CCC2 | 76% (inactive)
52 | CCN(Cc1cc2ccccc2[nH]c1=O)S(=O)(=O)c1ccccc1 | 110% (inactive)
53 | CCOC(=O)C1CCCN(Cc2nc(N)nc(Nc3ccc(C)cc3)n2)C1 (stereo not given) | 99.5% (inactive)
54 | COc1cccc(NC(=O)CSc2nnc(-c3cccs3)n2C)c1 | 98% (inactive)
55 | O=C(Nc1cccc(C(=O)N2CCOCC2)c1)c1cccnc1 | 99.5% (inactive)
56 | C=CCn1c(=O)[nH]c2cc(C(=O)N3CCN(c4cc(C)ccc4C)CC3)ccc2c1=O | 81.5% (inactive)
57 | COc1ccc(C2/C(=C(/O)c3cnn(-c4ccccc4)c3C)C(=O)C(=O)N2CCN(C)C)cc1OC (stereo not given) | 109% (inactive)
58 | COCCN(C(=O)Cn1nnc2ccccc21)C(C(=O)NC1CCCC1)c1cc(OC)ccc1OC (stereo not given) | 86% (inactive)
59 | O=C(OCC(=O)N1CCc2ccccc21)C1=COCCO1 | 89.5% (inactive)
60 | O=C(CCn1c(=O)sc2ccccc21)NC1=NCCS1 | 84% (inactive)

Row | Structure (SMILES) | viability
61 | CC(C)COC(=O)C1[C@H]2C(=O)N(Cc3cccs3)C[C@]23C=C[C@H]1O3 (stereo not given in full) | 102% (inactive)
62 | O=C(Cn1nnc(-c2cccc(C(F)(F)F)c2)n1)NC(=O)NCc1ccco1 | 89% (inactive)
63 | Cn1c(=O)c(C(=O)Nc2cccnc2)c(O)c2ccccc21 | 81% (inactive)
64 | O=S(=O)(c1cccc(-c2nnco2)c1)N1CCCC1 | 100% (inactive)
65 | CCOc1ccc2c(c1)sc1nc(C(=O)OC)cc(=O)n12 | 94% (inactive)
66 | O=C(c1cccn2c(=O)c3cc(Cl)ccc3nc12)N1CCOCC1 | 95.5% (inactive)
67 | CC1(C)CNC(=O)CC(C)(C)N1O | 90% (inactive)
68 | O=C(CSc1nnnn1C1CCCC1)Nc1cccc(NC(=O)c2ccco2)c1 | 91.5% (inactive)
69 | Cc1onc(-c2ccccc2)c1C(=O)Nc1ccnn1C1CCCCC1 | 99.5% (inactive)
70 | O=C1C(c2ccncc2)=C(O)c2ccccc21 | 100% (inactive)
71 | CC(NC(=O)Cc1cccs1)c1ccc2c(c1)OCO2 (stereo not given) | 125% (inactive)
72 | O=C(c1cnn2c(C(F)F)cc(C3CC3)nc12)N1CCOCC1 | 104% (inactive)
73 | COc1ccc(-c2cc(C(F)F)n3ncc(C(=O)NCC4CCCO4)c3n2)cc1 (stereo not given) | 92% (inactive)
74 | Cn1c(SCC(=O)Nc2ccc3c(c2)oc2ccccc23)nnc1-c1ccccc1 | 83% (inactive)
75 | COC(=O)Nc1ccc(S(=O)(=O)N(C)CC(F)(F)C(F)F)cc1 | 107% (inactive)
76 | Cc1cccc(C2CC(c3ccc(Br)cc3)Nc3nc(N)nn32)c1 (stereo not given) | 92.5% (inactive)
77 | Cc1cnc(C(=O)OCC(=O)Nc2ccc(Cl)cc2Cl)cn1 | 89.5% (inactive)
78 | CCOC(=O)C1CCN(C(=O)c2ccc(OC)cc2OC)CC1 | 102% (inactive)
79 | CN(Cc1ccccc1)Cc1c[nH]c2ccccc12 | 87% (inactive)
80 | CCN(C(=O)COC(=O)c1cc(C)n(-c2ccc(F)cc2)c1C)C1CCS(=O)(=O)C1 (stereo not given) | 85.5% (inactive)
